From PubChem BioAssay AID1159580 (chemical genetic matrix, 2015)
Hit rate of the full screen: of about 5,500 compounds, about 2,000 (36%) were called active. About 18% were inconclusive and are not listed. Cut-off read from the data, not from the text of the source: active = normalized growth mostly below about 0.91 (no sharp cut-off); inconclusive = no clear call, values can overlap the other calls; inactive = mostly above about 0.92. This is one part of the list.

Test: chemical genetic growth profiling, strain panel (AID 1159580);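 note: tested at 20 µM; growth read once vehicle control cultures reached saturation at 30 °C; 1 = growth at the plate median or of vehicle wells; lower values mean less growth of the strain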
Settings: S. cerevisiae deletion strains, growth OD

Measured: normalized growth

COC(=O)c1c(C)cc(O)cc1O
inactive: locus YAL021C, strain ccr4, stronger effect = lower value 1.02 | locus YAL026C, strain drs2, stronger effect = lower value 1 | locus YAL030W, strain snc1, stronger effect = lower value 1 | locus YBL061C, strain skt5, stronger effect = lower value 1.02 | locus YBR009C, strain hhf1, stronger effect = lower value 1 | locus YBR023C, strain chs3, stronger effect = lower value 1.01 | locus YBR171W, strain sec66, stronger effect = lower value 1 | locus YBR231C, strain swc5, stronger effect = lower value 1.01 | locus YBR279W, strain paf1, stronger effect = lower value 1.02 | locus YCL011C, strain gbp2, stronger effect = lower value 1.01 | locus YCL016C, strain dcc1, stronger effect = lower value 1.01 | locus YCL061C, strain MRC1, stronger effect = lower value 1.01 | locus YCL069W, strain vba3, stronger effect = lower value 0.999 | locus YCR088W, strain abp1, stronger effect = lower value 0.994 | locus YDL005C, strain med2, stronger effect = lower value 1.01 | locus YDL040C, strain nat1, stronger effect = lower value 1 | locus YDR001C, strain nth1, stronger effect = lower value 0.998 | locus YDR069C, strain doa4, stronger effect = lower value 1.01 | locus YDR137W, strain rgp1, stronger effect = lower value 1 | locus YDR159W, strain sac3, stronger effect = lower value 1.02 | locus YDR195W, strain ref2 1.05 | locus YDR297W, strain sur2, stronger effect = lower value 1.01 | locus YDR334W, strain swr1, stronger effect = lower value 1.01 | locus YDR335W, strain msn5, stronger effect = lower value 1.01 | locus YDR392W, strain spt3, stronger effect = lower value 0.978 | locus YEL003W, strain gim4, stronger effect = lower value 1.01 | locus YEL037C, strain rad23, stronger effect = lower value 1.01 | locus YEL061C, strain CIN8 (second series), stronger effect = lower value 1.01 | locus YER015W, strain faa2, stronger effect = lower value 1 | locus YER016W, strain bim1, stronger effect = lower value 1.01 | locus YER111C, strain swi4, stronger effect = lower value 1.03 | locus YER155C, strain BEM2 (second series), stronger effect = lower value 0.995 | locus YFR010W, strain ubp6, stronger effect = lower value 1.02 | locus YGL167C, strain pmr1, stronger effect = lower value 1.01 | locus YGL173C, strain kem1, stronger effect = lower value 1.02 | locus YGL227W, strain vid30, stronger effect = lower value 1 | locus YGL240W, strain doc1, stronger effect = lower value 1 | locus YGL253W, strain hxk2, stronger effect = lower value 1.01 | locus YHR013C, strain ard1, stronger effect = lower value 1.03 | locus YHR027C, strain rpn1, stronger effect = lower value 1.02 | locus YHR030C, strain SLT2, stronger effect = lower value 0.994 | locus YHR079C, strain IRE1, stronger effect = lower value 0.996 | locus YHR142W, strain chs7, stronger effect = lower value 1 | locus YJL092W, strain hpr5, stronger effect = lower value 0.998 | locus YJL095W, strain BCK1 (second series), stronger effect = lower value 1 | locus YJL095W, strain BCK1, stronger effect = lower value 0.984 | locus YJL115W, strain asf1, stronger effect = lower value 1.01 | locus YJL129C, strain trk1, stronger effect = lower value 1 | locus YJL154C, strain vps35, stronger effect = lower value 1.01 | locus YJL164C, strain tpk1, stronger effect = lower value 1.01 | locus YJL166W, strain qcr8, stronger effect = lower value 0.998 | locus YJL187C, strain SWE1, stronger effect = lower value 1.01 | locus YJR066W, strain TOR1, stronger effect = lower value 0.948 | locus YKL160W, strain elf1, stronger effect = lower value 1 | locus YKR026C, strain gcn3, stronger effect = lower value 1 | locus YKR091W, strain srl3, stronger effect = lower value 1.01 | locus YLL001W, strain dnm1, stronger effect = lower value 1.02 | locus YLL026W, stronger effect = lower value 0.996 | locus YLL041C, strain sdh2, stronger effect = lower value 1.01 | locus YLR027C, strain aat2, stronger effect = lower value 1.01 | locus YLR113W, strain HOG1, stronger effect = lower value 1.03 | locus YLR221C, strain rsa3, stronger effect = lower value 0.999 | locus YLR258W, strain gsy2, stronger effect = lower value 1.01 | locus YLR262C, strain YPT6 (second series), stronger effect = lower value 0.985 | locus YLR320W, strain mms22, stronger effect = lower value 1.01 | locus YLR342W, strain FKS1, stronger effect = lower value 1.01 | locus YLR357W, strain rsc2, stronger effect = lower value 1.03 | locus YLR370C, strain arc18, stronger effect = lower value 0.992 | locus YLR384C, strain iki3, stronger effect = lower value 1.01 | locus YML120C, strain ndi1, stronger effect = lower value 0.993 | locus YMR058W, strain fet3, stronger effect = lower value 1.01 | locus YMR125W, strain sto1, stronger effect = lower value 1.02 | locus YMR129W, stronger effect = lower value 1.01 | locus YMR205C, strain PFK2, stronger effect = lower value 1.01 | locus YMR231W, strain pep5, stronger effect = lower value 1.01 | locus YNL071W, strain lat1, stronger effect = lower value 0.987 | locus YNL183C, strain NPR1, stronger effect = lower value 0.917 | locus YNL209W, strain ssb2, stronger effect = lower value 1.01 | locus YNL248C, strain rpa49, stronger effect = lower value 1.01 | locus YNL322C, strain KRE1 (second series), stronger effect = lower value 1 | locus YNR049C, strain mso1, stronger effect = lower value 1 | locus YOR001W, strain rrp6, stronger effect = lower value 1 | locus YOR070C, strain gyp1, stronger effect = lower value 1 | locus YOR080W, strain dia2, stronger effect = lower value 1.01 | locus YOR083W, strain WHI5, stronger effect = lower value 1.01 | locus YOR106W, strain vam3, stronger effect = lower value 0.999 | locus YOR231W, strain MKK1, stronger effect = lower value 0.987 | locus YOR265W, strain rbl2, stronger effect = lower value 0.999 | locus YOR270C, strain vph1, stronger effect = lower value 0.961 | locus YOR290C, strain snf2, stronger effect = lower value 1.01 | locus YPL051W, strain arl3, stronger effect = lower value 1 | locus YPL078C, strain atp4, stronger effect = lower value 0.999 | locus YPL106C, strain sse1, stronger effect = lower value 0.982 | locus YPL240C, strain hsp82, stronger effect = lower value 0.996 | locus YPL256C, strain CLN2, stronger effect = lower value 1.01
